# Compound activity deposited in PubChem BioAssay by several laboratories.
# The list is not random: actives were taken first. Their share in the collection is about 1.4%.
# FadD28 FP inh: M. tuberculosis FadD28 bisubstrate binding inhibition; 360,000 compounds, 0.22% hits; FadD28 bisubstrate probe binding, fluorescence polarization; AID 588549; inhibition, % at 12.5 µM; in the data active means inhibition above about 8.5%, passing the limit was not always enough; inconclusive means no clear call, values can overlap the other calls
# BH1578 lux ind: quorum light induction in luxS cqsA deficient V. cholerae; V. cholerae BH1578 lux reporter, luminescence, 6 h; activation, % at 18.7 µM; 350,000 compounds, 0.16% hits; AID 588436; in the data active means activation mostly above about 9.7%, no sharp cut-off; inconclusive means no clear call, values can overlap the other calls; inactive means mostly below about 3.7%
# PrPC TRFRET: cell surface PrPC inhibition, primary TR-FRET screen | P04156 | TR-FRET read-out | inhibition, % at 13.8 µM | 370,000 compounds, 0.43% hits | AID 720596; in the data active means inhibition above about 24%; further: 0% = median of the test wells and 100% = reference compound wells
# SSB-PriA inh: blocks PriA binding to SSB C-terminal tail. AID 1272365. AlphaScreen SSBct-PriA binding, biotinylated peptide. 430,000 compounds, 0.6% hits. inhibition, % at 33 µM; in the data active means inhibition mostly above about 37%, no sharp cut-off; inactive means mostly below about 20%;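 further: plate controls were negative control peptide for no effect and reference peptide for full effect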
# PrP 5UTR inh: suppresses PrP 5' UTR mRNA reporter expression; cell-based PrP 5' UTR mRNA reporter, plate reader; 340,000 compounds, 0.35% hits; inhibition, % (test concentration not listed); in the data active means inhibition above about 52%; further: 0 = median of the neutral control wells
# Starred values were filed as active, the others as inactive; i = inactive; u = inconclusive; x = no result shown; ! = a repeat was not active.
SMILES,FadD28 FP inh,BH1578 lux ind,PrPC TRFRET,SSB-PriA inh,PrP 5UTR inh
COc1ccccc1Nc1ncccc1[N+](=O)[O-],-3.3,-0.2,-14.9,60.4*,-27.3
CN(C)c1cccc(C(=O)N2CCCC[C@H](c3ccc(F)cc3)C2)c1,x,x,x,57.0*,x
COCCCNC(=S)NN=Cc1ccc(O)cc1O,x,x,x,46.3*,x
CCOC(=O)c1ccc(NC(=O)CSc2ccc(Cl)cc2)cc1,x,x,x,-14.0,x
O=[N+]([O-])c1ccc(N2CCCC2)cc1N1CCCCC1,x,x,x,97.2*,x
O=C(CSc1ncnc2ccccc12)Nc1nccs1,x,x,x,6.0,x
COc1cccc(/C=C/C(=O)OCC(=O)c2c[nH]c3ccccc23)c1,-1.3,-7.1,1.1,-10.3,-12.8
CCn1nccc1C(=O)Nc1ccc(N=Nc2ccccc2)cc1,x,x,x,46.0*,x
Cc1[nH]nc2c1C1(CCOCC1)C(C#N)=C(N)O2,-1.8,0.2,x,-16.2,-33.1
CC(C)(C)OC(=O)NCCCCCO,-3.9,i,-3.6,-7.7,-20.6
Cc1ccnc(Nc2cc(NCCNC(=O)c3ccccc3C)nc(C)n2)c1,x,x,x,-5.0,x
CC(NC(=O)C(=O)NCc1ccccc1Cl)C(c1cccs1)N1CCOCC1 (stereo unspecified),x,x,x,6.0,x
O=[N+]([O-])c1ccc(N2CCCC2)c2ncccc12,1.5,-0.9,-3.2,-6.3,-15.3
S=C(Nc1ccccn1)c1ccccn1,-3.7,i,-3.9,80.6*,-69.2
CC(C)(C)OC(=O)Nc1cnn(C[C@H]2COc3ccccc3O2)c1,x,x,x,-13.0,x
Oc1ccc(COC2CCCCC2)c2cccnc12,x,x,x,108.0*,x
COc1ncc(NC(=O)CNC(=O)c2ccccc2)c(N(C)C)n1,x,x,x,1.0,x
Cn1nccc1C(=O)NN=Cc1c(O)ccc2ccccc12,x,x,x,-0.3,x
Cc1ccc(S(=O)(=O)Nc2cc(Cl)c(O)c3ncccc23)cc1,0.7,-0.2,-17.7,45.1*,21.7
COc1cc2sc3ccc(C#Cc4ccccn4)cc3c(=O)c2cc1OC,-6.3,5.9,2.6,6.5,-10.4
CCCN1CCCc2cc(CCNS(=O)(=O)c3cc(CC)ccc3OC)ccc21,x,x,x,66.0*,x
COc1ccc(CCC(=O)NCCn2ccnc2-c2ncccn2)cc1,x,x,x,96.0*,x
COc1cc(OC)c2c(-c3ccccc3)cc(=O)oc2c1C(CCN1CCCCC1)c1ccc(N(C)C)cc1 (stereo unspecified),-2.6,-5.0,x,74.3*,6.4
Cc1cc(C(=O)NCc2cc(C(=O)O)oc2C)c(C)o1,-2.7,16.7*,4.0,-15.8,-16.4
CC(=NNC(=S)N1CCN(c2ccccn2)CC1)c1nccs1,-3.1,-1.0,x,92.0*,-2.5
SMILES,FadD28 FP inh,BH1578 lux ind,PrPC TRFRET,SSB-PriA inh,PrP 5UTR inh
COc1ccc(NC(=O)c2ccc(=O)n(C)n2)c(OC)c1,x,x,x,8.0,x
Brc1ccc(N/N=C(/N=Nc2nn[nH]n2)c2ccccc2)cc1,13.2*,-0.3,14.2,x,-21.3
Cc1cc(NC(=O)COc2ccccc2F)n(-c2nc3c(cnn3-c3cccc(C)c3C)c(=O)[nH]2)n1,x,x,x,43.0*,x
Cc1ccccc1CN1C(=O)CN(S(C)(=O)=O)CC1(C)C(=O)Nc1c(C)cccc1C (stereo unspecified),x,x,-6.7,x,x
CC(C)(C)NCC(O)COCC12CC3CC(CC(C3)C1)C2 (stereo unspecified),x,x,x,3.0,x
CCOC(=O)c1c(-c2ccc(C)s2)csc1NC(=O)c1cccs1,16.7*,0.0,-6.4,-2.0,-25.1
COc1ccc(OC)c(NC(=O)CS(=O)(=O)c2ccccc2)c1,-2.6,-0.3,2.2,6.7,-35.3
O=C(Nc1ccc(NC(=O)c2ccco2)cc1)c1ccco1,-0.6,i,3.6,6.3,-23.2
O=C(CCc1c(F)cccc1Cl)N1C2CCC1CC(S(=O)(=O)c1ccccc1)C2 (stereo unspecified),x,x,x,0.0,x
CN(C)S(=O)(=O)Oc1cccc(C(=O)Nc2ccccc2Cl)c1,0.6,-0.3,3.6,-8.6,-46.1
O=S(=O)(Nc1nc(-c2sccc2Cl)cs1)c1cc(Cl)ccc1Cl,23.6*,-0.2,x,-1.4,-16.1
COc1ccccc1NC(=O)c1ccc(-c2cc(C(F)(F)F)ccc2Cl)o1,x,x,x,-11.0,x
NS(=O)(=O)c1ccc(-c2ccc(C=O)o2)cc1,0.8,-0.2,6.8,-17.4,-35.6
O=C1c2cccc3cccc(c23)C(=O)N1CC1CCN(CC(O)COc2ccc3ccccc3c2)CC1 (stereo unspecified),-2.3,0.7,-20.7,45.0*,1.8
CCCCCn1c(NS(=O)(=O)c2ccc(Cl)cc2)c(S(=O)(=O)c2ccc(C)cc2)c2nc3ccccc3nc21,x,x,x,43.0,x
NC(Cc1cccs1)=NOC(=O)COc1ccc(Br)cc1,x,x,x,-34.7,x
Cc1cc(C)c(C)c(N=Nc2nc3ccccc3n2C)c1C,-2.0,-0.7,-10.5,68.5*,-79.6
O=C(O)C1Cc2nc[nH]c2CN1 (stereo unspecified),x,x,x,-1.0,x
Cn1nc(CNC(=O)NCc2cccs2)c2c1CCOC2,x,x,x,-6.0,x
CSc1nc2ccc3nc(NC(=O)c4ccco4)sc3c2s1,x,x,x,-12.0,x
CCOC(=O)c1cnc2nc(Cc3ccccc3)[nH]n2c1=O,-1.7,i,1.9,-1.8,-20.9
O=C(Nc1ccc(Cl)cc1)Nc1nc(C(=O)O)cs1,x,x,x,87.0*,x
Cc1ccccc1C(=O)Nc1ccc(-c2ccc3nnc(-c4ccccn4)n3n2)cc1,x,x,x,70.0*,x
CCc1nnc(NC(=O)c2ccccn2)s1,x,x,x,104.5*,x
Cc1ccc(NS(=O)(=O)c2ccc(-c3cnc(C4CC4)o3)cc2)cc1,-3.8,-0.4,5.9,14.8,-33.3
SMILES,FadD28 FP inh,BH1578 lux ind,PrPC TRFRET,SSB-PriA inh,PrP 5UTR inh
C(=NNc1nc2ccccc2[nH]1)c1c[nH]c2ccccc12,x,x,x,50.4*,x
CCCN1CCCc2cc(CCNC(=O)c3cccc(Cl)c3)ccc21,x,x,x,48.0,x
O=[N+]([O-])c1ccc(N2CCCC2)cc1N1CCCCCC1,x,x,x,60.8*,x
O=C(NC(=S)N1CCCc2ccccc21)c1ccccc1,-4.1,i,-1.5,42.0*!,-47.6
Cc1cc(N)nc(Nc2ccc(Nc3ccccc3)cc2)n1,x,x,x,41.0*,x
COc1ccc(NC(=O)c2cc3c(CO)cnc(C)c3oc2=Nc2cccc(C)c2)c(OC)c1,-1.9,20.4*,-4.4,-5.6,7.3
O=C(c1cccc(Br)c1)N(CCc1cccs1)Cc1ccoc1,x,x,x,-4.0,x
COc1ccc(OC)c(NC(=O)CSc2nnc(Cc3cccn3C)n2Cc2ccccc2)c1,x,x,x,39.0*,x
